Assay [1] can be described thus: TOX21_p53_BLA_p2_viability: Viability Assessment in the Tox21 HCT-116 p53 Agonism Beta-lactamase Assay, Phase 2 (AID 2283591).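 Note: compound exposure lasted 16 h at 37 °C; actives lower the ATP signal meaning cytotoxicity.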 In short, it runs like this:
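HCT116 p53-bla cells, 4000/well, dosed after 5 h plating (217-fold dilution of DMSO stocks) and incubated 16 h at 37C. Viability taken as cellular ATP by CellTiter-Glo luminescence after 30 min RT; signal loss marks cytotoxicity.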

The target in assay [2] is Cellular tumor antigen p53 (Homo sapiens) (UniProt P04637). In words: TOX21_p53_BLA_p2_ratio: Tox21 HCT-116 p53 Agonism Beta-lactamase Assay, Ratio, Phase 2 (AID 2283592). In outline:
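DMSO-normalized, positive-direction endpoint derived from the 460 nm/530 nm FRET ratio in HCT116 p53 beta-lactamase reporter cells exposed 16 h at 37C and loaded with CCF4-AM for 2 h.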

For assay [3] the target is unchanged. In words: TOX21_p53_BLA_p3_ratio: Tox21 HCT-116 p53 Agonism Beta-lactamase Assay, Ratio, Phase 3 (AID 2283596). In short, it runs like this: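 Cells were seeded at 4000/well, rested 5 h at 37C, then dosed with DMSO compound solutions (217-fold dilution) for 16 h. CCF4-AM substrate was loaded for 2 h at room temperature, and the 460/530 nm emission ratio was fitted for gain of signal versus DMSO.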

Assay [4] can be described thus: TOX21_p53_BLA_p4_viability: Viability Assessment in the Tox21 HCT-116 p53 Agonism Beta-lactamase Assay, Phase 4 (AID 2283597).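 Note: hits lower the luminescence signal meaning cytotoxicity.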 In short, it runs like this:
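In this multiplexed secondary endpoint, HCT116 cells (4000 per well, compound at 5 h, 16 h treatment) received CellTiter-Glo after the beta-lactamase read. Luminescence after 30 min RT reflects ATP, and falling signal marks cytotoxicity.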

Assay [5] deals with Cellular tumor antigen p53 (Homo sapiens) (UniProt P04637). Description: TOX21_p53_BLA_p5_ratio: Tox21 HCT-116 p53 Agonism Beta-lactamase Assay, Ratio, Phase 5 (AID 2283599). In outline: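 HCT-116 p53-bla cells (4000/well) plated 5 h, dosed with compound (217-fold DMSO dilution) for 16 h at 37 C; CCF4-AM substrate 2 h at room temperature. Activity is the 460/530 nm emission ratio (405 nm excitation), fitted in gain-of-signal direction versus DMSO.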

Assay [6] in a line: TOX21_p53_BLA_p5_viability: Viability Assessment in the Tox21 HCT-116 p53 Agonism Beta-lactamase Assay, Phase 5 (AID 2283600). In outline:
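Here cell health was gauged by ATP levels in wells holding 4000 cells, each treated 16 h with DMSO-delivered compounds at 217-fold dilution; reduced luminescence marked toxicity.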

The target in assay [7] is Cellular tumor antigen p53 (Homo sapiens) (UniProt P04637). In words: TOX21_p53_BLA_p4_ratio: Tox21 HCT-116 p53 Agonism Beta-lactamase Assay, Ratio, Phase 4 (AID 2283601). In short, it runs like this: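 HCT-116 p53 beta-lactamase reporter cells (4000/well) preincubated 5 h, then compound (217-fold dilution of DMSO stock) for 16 h at 37C. CCF4-AM substrate added 2 h at room temperature; 460/530 nm emission ratio fitted upward versus DMSO.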

Assay [8] relates to Brachyury (BRA) Protein Expression, Deisenroth Lab, TBXT (gene 6862). In words: CCTE_Deisenroth_DEVTOX-GLR_legacy_Bra: (Legacy) CCTE's DevTox GLR-Endo Assay Evaluation of Brachyury (BRA) Protein Expression, Deisenroth Lab (AID 2284329; active = hit-call score of the fitted dose curve at least 0.9, where 1 is the maximum; inactive = score below 0.9). In outline:
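Readout: percent Bra+ cells by high-content fluorescence imaging, Bra+ meaning mean intensity 5x BMAD over pluripotent control median. RUES2-GLR cells dosed twice over 48 h differentiation; DMSO-control median subtracted before concentration-response fitting.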

A short description of assay [9]: CCTE_Deisenroth_DEVTOX-GLR_legacy_CellCount: (Legacy) Viability Assessment in CCTE's DevTox GLR-Endo Assay, Deisenroth Lab (AID 2284331; active = hit-call score of the fitted dose curve at least 0.9, where 1 is the maximum; inactive = score below 0.9). The note with it: actives raise or lower the signal. In outline:
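Seed RUES2-GLR 24 h; differentiate 48 h, dosing at 0 and 24 h; fix, stain nuclei; image 5 fields/well; count nuclei. Conc. 1 nM - 200 uM, single technical replicate, n=4 experiments; bidirectional fit vs 0.2% DMSO.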

The subject of assay [10] is Brachyury (BRA) Protein Expression, TBXT (gene 6862). Description: CCTE_Deisenroth_DEVTOX-GLR_Endo_BRA: CCTE's DevTox GLR-Endo Assay Evaluation of Brachyury (BRA) Protein Expression, Deisenroth Lab (AID 2284417; active = hit-call score of the fitted dose curve at least 0.9, where 1 is the maximum; inactive = score below 0.9). In short, it runs like this:
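Percent BRA+ (mesoderm) RUES2-GLR cells after 48 h differentiation with two exposures, 1 nM - 200 uM; 0.2% DMSO control subtracted.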

Assay [11] can be described thus: CCTE_Deisenroth_DEVTOX-GLR_Endo_CellCount: Viability Assessment in CCTE's DevTox GLR-Endo Assay, Deisenroth Lab (AID 2284420; active = hit-call score of the fitted dose curve at least 0.9, where 1 is the maximum; inactive = score below 0.9). In outline:
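Measured 48 h after dosing: fluorescent nuclei counted by imaging in human RUES2-GLR cells under defined differentiation media, tested at 1 nM - 200 uM. Values are percent cell-count change relative to 0.2% DMSO.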

Assay [12] concerns SRY-box transcription factor 17 (SOX17) Protein Expression, Deisenroth Lab, SOX17 (gene 64321). In words: CCTE_Deisenroth_DEVTOX-GLR_Pluri_SOX17: CCTE's DevTox GLR-Pluri Assay Evaluation of SRY-box transcription factor 17 (SOX17) Protein Expression, Deisenroth Lab (AID 2284427). In short, it runs like this: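 Using an inducible fluorescent SOX17 reporter in human pluripotent RUES2-GLR cells, compounds (1 nM - 200 uM) were given twice over 48 h differentiation. Percent SOX17+ cells minus DMSO control came from high-content image analysis.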

Assay [13] concerns SRY-box transcription factor 2 (SOX2) Protein Expression, Deisenroth Lab, SOX2 (gene 6657). In words: CCTE_Deisenroth_DEVTOX-GLR_Pluri_SOX2: CCTE's DevTox GLR-Pluri Assay Evaluation of SRY-box transcription factor 2 (SOX2) Protein Expression, Deisenroth Lab (AID 2284428; active = hit-call score of the fitted dose curve at least 0.9, where 1 is the maximum; inactive = score below 0.9). In short, it runs like this: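 Percent SOX2+ RUES2-GLR cells, determined by fluorescence microscopy after 48 h and two 24-h-interval chemical exposures spanning 1 nM–200 uM, served as the endpoint. Values are expressed relative to 0.2% DMSO; total cell counts assessed viability.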

Assay [14] has as its system Brachyury (BRA) Protein Expression, Deisenroth Lab, TBXT (gene 6862). In words: CCTE_Deisenroth_DEVTOX-GLR_Pluri_BRA: CCTE's DevTox GLR-Pluri Assay Evaluation of Brachyury (BRA) Protein Expression, Deisenroth Lab (AID 2284429). In short, it runs like this:
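RUES2-GLR reporter line; 48 h mesoderm differentiation; two exposures, 24 h apart; 1 nM - 200 uM, 10 points; nuclear stain, high-content imaging, 5 fields/well; endpoint = %BRA+ cells of total count minus 0.2% DMSO; n=4.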

Assay [15] can be described thus: CCTE_Deisenroth_DEVTOX-GLR_Pluri_CellCount: Viability Assessment in CCTE's DevTox GLR-Pluri Assay Evaluation of Total Cell Counts, Deisenroth Lab (AID 2284430; active = hit-call score of the fitted dose curve at least 0.9, where 1 is the maximum; inactive = score below 0.9). In short, it runs like this:
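Cytotoxicity readout: fluorescent nuclei counts by high-content imaging, expressed as percent change relative to 0.2% DMSO. Human RUES2-GLR pluripotent line differentiated 48 h, dosed twice at 24-h intervals across 1 nM - 200 uM (10 points).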

The target of assay [16] is PGR (gene 5241) (UniProt P06401). Description: TOX21_PR_BLA_Followup_Antagonist_ratio: Tox21 HEK293 Progesterone Receptor (PR) Antagonism Beta-lactamase Follow-Up Assay, Ratio (AID 2283934).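 Note: PR-UAS-bla HEK293T cells stimulated with 1 nM R5020 agonist for 16 hr.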 In short, it runs like this: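 Measured in PR-UAS-bla HEK293T cells co-treated with compound and 1 nM promegestone for 16 hr; beta-lactamase ratio read after 2 h FRET substrate loading, with parallel CellTiter-Glo cytotoxicity.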

The nature of assay [17]: TOX21_PR_BLA_Followup_Agonist_viability: Viability Assessment in the Tox21 HEK293 Progesterone Receptor (PR) Agonism Beta-lactamase Follow-Up Assay (AID 2283935).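 Note: signal loss means lower viability so actives are cytotoxic.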 In short, it runs like this: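 Viability is read as CellTiter-Glo luminescence, where loss of signal indicates cytotoxicity. The cells are PR-UAS-bla HEK293T given compounds for 16 hr at 37C and 5% CO2, in the same wells used for the bla readout.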

For assay [18], the target named is PGR (gene 5241) (UniProt P06401). Description: TOX21_PR_LUC_Followup_Antagonist: Tox21 HEK293 Progesterone Receptor (PR) Antagonism Luciferase Follow-Up Assay (AID 2283938).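 Note: curve fitted upward as signal gain over DMSO baseline despite antagonist label.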 In outline:
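Luciferase reporter in HEK293-PR-A-luc cells: 16 h compound treatment at 37C, ONE-Glo luminescence detection, DMSO as negative control and baseline.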

Assay [19] can be described thus: TOX21_PR_LUC_Followup_Agonist_viability: Viability Assessment in the Tox21 HEK293 Progesterone Receptor (PR) Agonism Luciferase Follow-Up Assay (AID 2283941).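 Note: loss of signal means cytotoxicity so actives lower viability.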 In outline:
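Seeding: HEK293-PR-A-luc, 3,000 cells/well, 5 h at 37C. Treatment: compound in DMSO, 16 h, 37C. Read: CellTiter-Glo ATP luminescence, signal loss taken as lower viability.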

The nature of assay [20]: TOX21_PR_BLA_Followup_Antagonist_viability: Viability Assessment in the Tox21 HEK293 Progesterone Receptor (PR) Antagonism Beta-lactamase Follow-Up Assay (AID 2283936).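 Note: cells exposed to compound with R5020 agonist for 16 h; hits lower the luminescence signal meaning cytotoxicity.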 In short, it runs like this: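 PR-UAS-bla HEK293T cells in medium with 2% charcoal-stripped FBS were treated with compounds plus R5020 for 16 hr at 37C. After the beta-lactamase read, CellTiter-Glo was added to the same wells and luminescence read after 30 min at room temperature.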

Molecules are shown by their SMILES. Inconclusive results are not listed. The source made the active and inactive calls. Rule for the calls, unless noted: active = hit-call score of the fitted dose curve at least 0.9, where 1 is the maximum; inconclusive = response in the unintended direction; inactive = score below 0.9.

One may read the AC50 as the midpoint of the concentration-response curve, whichever way the signal moves.

PGR (gene 5241), sequence (P06401 whole entry, looked up): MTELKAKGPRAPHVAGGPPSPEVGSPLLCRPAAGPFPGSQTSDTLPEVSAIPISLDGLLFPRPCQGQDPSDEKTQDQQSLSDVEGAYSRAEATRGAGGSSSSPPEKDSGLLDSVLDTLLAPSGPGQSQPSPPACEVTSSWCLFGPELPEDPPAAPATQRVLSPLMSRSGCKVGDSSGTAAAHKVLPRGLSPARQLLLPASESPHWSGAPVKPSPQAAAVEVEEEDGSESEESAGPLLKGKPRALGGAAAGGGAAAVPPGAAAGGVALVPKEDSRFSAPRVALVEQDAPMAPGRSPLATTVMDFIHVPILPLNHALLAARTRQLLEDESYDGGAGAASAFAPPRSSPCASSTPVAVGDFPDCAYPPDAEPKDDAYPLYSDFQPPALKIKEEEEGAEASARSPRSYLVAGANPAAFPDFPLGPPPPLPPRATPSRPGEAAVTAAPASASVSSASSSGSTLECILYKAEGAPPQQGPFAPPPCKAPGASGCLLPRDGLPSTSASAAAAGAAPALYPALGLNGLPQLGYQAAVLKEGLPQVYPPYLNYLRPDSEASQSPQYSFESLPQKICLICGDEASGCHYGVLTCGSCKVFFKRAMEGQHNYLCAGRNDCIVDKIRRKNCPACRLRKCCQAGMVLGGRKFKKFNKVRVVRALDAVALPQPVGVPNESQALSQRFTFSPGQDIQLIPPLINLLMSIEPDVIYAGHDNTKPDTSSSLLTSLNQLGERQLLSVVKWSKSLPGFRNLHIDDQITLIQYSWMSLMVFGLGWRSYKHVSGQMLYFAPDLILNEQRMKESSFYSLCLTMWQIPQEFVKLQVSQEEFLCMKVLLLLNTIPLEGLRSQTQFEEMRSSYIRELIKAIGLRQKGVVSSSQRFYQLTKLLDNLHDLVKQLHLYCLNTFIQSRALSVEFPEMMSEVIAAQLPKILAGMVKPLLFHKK
Cellular tumor antigen p53 (Homo sapiens), sequence (P04637 whole entry, looked up): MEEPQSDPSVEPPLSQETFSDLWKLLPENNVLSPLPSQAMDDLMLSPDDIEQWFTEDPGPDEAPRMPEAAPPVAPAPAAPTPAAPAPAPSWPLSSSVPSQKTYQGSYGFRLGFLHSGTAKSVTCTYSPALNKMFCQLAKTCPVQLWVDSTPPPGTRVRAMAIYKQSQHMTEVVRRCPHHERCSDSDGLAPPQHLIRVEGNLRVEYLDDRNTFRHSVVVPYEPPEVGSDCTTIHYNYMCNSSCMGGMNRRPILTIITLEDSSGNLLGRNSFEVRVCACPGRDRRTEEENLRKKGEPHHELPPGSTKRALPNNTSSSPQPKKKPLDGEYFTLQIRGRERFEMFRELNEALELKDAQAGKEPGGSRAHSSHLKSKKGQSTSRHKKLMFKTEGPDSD

`O=c1[nH]c(=O)n([C@H]2C[C@H](O)[C@@H](CO)O2)cc1Br`: the outcome in [1], in assay [2], in assay [3], in [4], in assay [5] and in assay [6] was inactive. In addition, the result in assay [7] and in assay [12] was inactive. Further, the AC50 in [8] is 11.7 µM (active); in assay [9], 10.2 µM (active); in assay [10], 32.8 µM (active); in assay [11], 10.2 µM (active); in [13] it was 3.42 µM (active); in assay [14] it was 79.6 µM (active). Also, the AC50 in assay [15] is 23.7 µM (active).

Regarding `CNCC[C@@H](Oc1ccccc1C)c1ccccc1`, the molecule was called inactive in [1], in assay [2], in assay [3], in assay [4], in [5] and in [7].

Take `COc1ccc(C(=O)Nc2ccccc2CCC2CCCCN2C)cc1` (stereo not given): the call in assay [1], in [2], in assay [3], in assay [4] and in assay [6] was inactive.

As to `O=Cc1cccc(Br)c1`, the call in assay [1], in assay [2], in [3], in [4], in assay [5] and in assay [7] was inactive.

On to `CCC(=O)Oc1ccc2c(c1)CC[C@@H]1[C@@H]2CC[C@]2(C)[C@@H](OC(=O)CC)CC[C@@H]12`, for which the molecule was called inactive in assay [1], in assay [2], in assay [3], in assay [4] and in [6].

In the case of `CN(C)CC/C=C1\c2ccccc2Sc2ccc(Cl)cc21`, the result in assay [1], in [3] and in assay [5] was inactive. Also, the half-maximal activity concentration (AC50) in assay [2] is 33.1 µM (active); in [4] it was 35.7 µM (active); in assay [7], 21.9 µM (active).

`CCOC(=O)CC(=O)c1cc(F)c(Cl)nc1Cl`: the molecule was called inactive in [1], in [2], in [3], in assay [4], in assay [6] and in [7].

Consider `CO`, for which the molecule was called inactive in assay [1], in [2], in [3], in assay [4], in [5] and in [7].

As to `NCC(O)CC(=O)O` (stereo not given), the result in assay [1], in assay [2], in assay [3], in assay [4], in assay [5] and in [7] was inactive.

In the case of `Cc1cccc(C)c1NC(=O)C(C)N` (stereo not given), the outcome in assay [1], in assay [2], in assay [3], in assay [4], in assay [5] and in [7] was inactive.

For `Cc1occc1S`, the molecule was classed as inactive in [1], in assay [2], in [3], in [4], in [5] and in [7].

Consider `CC1(C)CCC(C)(C)c2cc(NC(=O)c3ccc(C(=O)O)cc3)ccc21`, for which the AC50 in [1] is 36.6 µM (active); in assay [3] it was 39.1 µM (active); in assay [4], 36.1 µM (active); in assay [5] it was 44.2 µM (active); in assay [6], 43.5 µM (active); in assay [7], 44.7 µM (active). Besides, the outcome in assay [2], in [16], in assay [17], in assay [18] and in assay [19] was inactive.

Consider `N#C/C(=C1/SC[C@@H](c2ccc(Cl)cc2Cl)S1)n1ccnc1`, for which the outcome in [1], in assay [2], in [3], in assay [4], in assay [5] and in assay [6] was inactive. For the same molecule, the outcome in [7], in assay [17], in assay [20] and in assay [18] was inactive. Also, in assay [16], the AC50 was 33 µM (active).

Source of the values: PubChem BioAssay (EPA / NIEHS).
